According to PubChem BioAssay (Tox21):
Several values for one entry are separate records, joined by “and”; a condition that tells them apart may be missing. Equal values may be shown once. Records with an inconclusive call do not appear. Where a structure was tested more than once in an assay, its records may differ in their call. Activity calls are given as the source filed them. Unless noted, the call rests on the fitted dose curve; in most records, active means well fitted curve in the direction sought with a large enough effect in the repeat runs; inconclusive means weak or mixed curves; inactive means no such curve, though single readings can be large; an effect the other way counts as inactive or inconclusive.

Assays:
[1] = qHTS assay to identify small molecule antagonists of the vitamin D receptor (VDR) signaling pathway - cell viability counter screen (AID 743225); further: nearly all actives have a fitted effect of over 50% in size
In short: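 Cytotoxicity toward the VDR-bla HEK 293T line was scored by ATP-based CellTiter-Glo luminescence, read in the wells already used for the beta-lactamase readout after 16 h compound treatment under 3 nM 1-alpha,25-dihydroxyvitamin D3 stimulation.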

[2] = qHTS assay to identify small molecule agonists of the NFkB signaling pathway (AID 1159509; active means well fitted curve in the direction sought with a large enough effect in the signal ratio in the repeat runs, not every such curve was filed as active; the % refers to the signal ratio; further: series mostly up to about 61 µM)
In short: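 NFkB-bla ME-180 cells with a beta-lactamase reporter under an NF-kB response element were plated overnight, treated with compounds in DMSO for 5 hr at 37 C, then loaded with FRET substrate for 1.5 hr at room temperature.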

[3] = qHTS assay to identify small molecule agonists of the NFkB signaling pathway - cell viability counter screen (AID 1159515; calls by dose curve; further: series mostly up to about 61 µM; nearly all actives have a fitted effect of over 55% in size)
In short: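 NFkB-bla ME-180 cells, 2,000/well, were plated overnight at 37 C, 5% CO2, then exposed to compounds in DMSO for 5 hr. After the bla FRET read, CellTiter-Glo was added to the same wells; luminescence was read after 30 min at room temperature.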

[4] = qHTS assay to identify small molecule agonists of the endoplasmic reticulum stress response signaling pathway (AID 1159516; active means well fitted activation curve with a large enough effect in the signal ratio in the repeat runs, not every such curve was filed as active; the % refers to the signal ratio)
In short: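 CellSensor ESRE-bla HeLa cells, carrying a beta-lactamase reporter driven by the ER stress response element, were plated overnight and exposed to compounds for 5 hr at 37 C. Reporter activity was read as FRET substrate fluorescence after 2 hr at room temperature.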

[5] = qHTS assay to identify small molecule agonists of the endoplasmic reticulum stress response signaling pathway - cell viability counter screen (AID 1159517; calls by dose curve; further: series mostly up to about 61 µM; nearly all actives have a fitted effect of over 50% in size)
In short: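 Luminescence readout: CellTiter-Glo, 30 min RT, same wells as the ESRE-bla reporter read. HeLa ESRE-bla, 1,500 cells/well, o/n 37 C; cpd 5 hr 37 C/5% CO2.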

[6] = qHTS assay to identify small molecule antagonists of the retinoid-related orphan receptor gamma (ROR-gamma) signaling pathway - cell viability counter screen (AID 1159520); further: nearly all actives have a fitted effect of over 50% in size; further: potency means the concentration at half of the fitted maximal effect
In short: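 Tet-on ROR gamma CHO cells (1,000/well) were plated 4 hr, given compounds in DMSO for 2 hr at 37 C, then induced with 1 uM final doxycycline for 16 hr. Viability was read as ATP by CellTiter-Glo luminescence after 30 min.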

[7] = biological target: Nuclear receptor ROR-gamma (Homo sapiens) (UniProt P51449); experiment: qHTS assay to identify small molecule antagonists of the retinoid-related orphan receptor gamma (ROR-gamma) signaling pathway (AID 1159521;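 further: CHO cells with doxycycline inducible ROR-gamma driving an RORE luciferase reporter; top concentration of the series differs between compounds; nearly all actives have a fitted effect of over 50% in size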)
In short: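 Readout: ONE-Glo luciferase luminescence, 30 min at room temperature. System: Tet-on RORγ CHO, RORE-LUC. Sequence: compound 2 h, doxycycline 1 uM final, 16 h at 37 C.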

[8] = qHTS assay to identify small molecule agonists of the AP-1 signaling pathway - cell viability counter screen (AID 1159525; calls by dose curve; further: nearly all actives have a fitted effect of over 55% in size)
In short: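 ME-180 AP-1-bla, 2500 cells/well, Opti-MEM + 0.5% dialyzed FBS; overnight 37 °C; cpd 15-pt titration, 5 h 37 °C; CellTiter-Glo 30 min RT; luminescence read; normalised to TOAB and DMSO controls.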

[9] = qHTS assay to identify small molecule agonists of the AP-1 signaling pathway (AID 1159526; calls by dose curve)
[10] = biological target: Retinoic acid receptor RXR-alpha (Homo sapiens) (UniProt P19793); experiment: qHTS assay to identify small molecule agonists of the RXR signaling pathway (AID 1159527; calls by dose curve; further: nearly all actives have a fitted effect of over 35% in size)
In short: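 Reporter activation is measured as beta-lactamase activity via FRET substrate cleavage (emission 460/530 nm) in HEK 293T cells expressing an RXR-alpha-driven bla construct, following 16 hr compound exposure at 37 C.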

[11] = qHTS assay to identify small molecule agonists of the RXR signaling pathway - cell viability counter screen (AID 1159529)
In short: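 Tox21 10K compounds were tested for cytotoxicity against GeneBLAzer RXR-alpha HEK 293T cells grown in 2% charcoal-stripped FBS. Exposure lasted 16 hr at 37 C, 5% CO2; viability read by CellTiter-Glo luminescence.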

[12] = qHTS assay to identify small molecule antagonists of the retinoid acid receptor (RAR) signaling pathway - cell viability counter screen (AID 1159551); further: nearly all actives have a fitted effect of over 35% in size
In short: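 C3RL4 cells were seeded overnight at 37 C, then treated with compounds plus 1 uM (final) retinol for 6 h at 37 C. Viability was read as ATP by CellTiter-Glo luminescence after 30 min at room temperature.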

[13] = qHTS assay to identify small molecule antagonists of the estrogen related receptor (ERR) signaling pathway from Tox21 library - cell viability counter screen (AID 1224834); further: nearly all actives have a fitted effect of over 30% in size
In short: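 ERR reporter cells were plated 6 h before compound addition, then exposed to test compounds in DMSO for 17.5 h at 37 C. Viability was read as CellTiter-Fluor fluorescence after a 30-minute incubation at 37 C.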

[14] = biological target: Luciferin 4-monooxygenase (Photinus pyralis) (UniProt P08659); experiment: qHTS assay to identify small molecule inhibitors of firefly luciferase (AID 1224835); further: nearly all actives have a fitted effect of over 25% in size; further: potency means the concentration at half of the fitted maximal effect
In short: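 Quantitative HTS format; KM concentrations of both substrates. Purified P. pyralis FLuc activity quantified from luminescence images.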

[15] = qHTS assay to identify small molecule agonists of the constitutive androstane receptor (CAR) signaling pathway - cell viability counter screen (AID 1224836); further: series mostly up to about 92 µM; nearly all actives have a fitted effect of over 45% in size
In short: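 Fluorescence from CellTiter-Fluor indicates live cells after 23 h exposure. The human hepatoma line expresses hCAR and a CYP2B6-2.2kb reporter. Incubation medium contains 0.75 uM PK11195 (final).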

[16] = qHTS assay to identify small molecule antagonists of the constitutive androstane receptor (CAR) signaling pathway - cell viability counter screen (AID 1224837); further: series mostly up to about 92 µM; nearly all actives have a fitted effect of over 45% in size
In short: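 HepG2 cells stably expressing hCAR and a CYP2B6-2.2kb reporter were plated and pre-incubated 4 hr at 37 C/5% CO2, then given compounds at 15 concentrations plus 50 nM CITCO (final). After 23 hr, viability was read by CellTiter-Fluor fluorescence.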

[17] = qHTS assay to identify small molecule antagonists of the retinoic acid receptor (RAR) signaling pathway (AID 1159552; further: nearly all actives have a fitted effect of over 50% in size)
In short: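 Overnight-plated C3RL4 reporter cells get compound, then retinol to 1 uM final; plates sit 6 hr at 37 C, 5% CO2. A luciferase reagent is added and light output recorded after 30 min at room temperature.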

[18] = qHTS assay to identify small molecule agonists of the retinoic acid receptor (RAR) signaling pathway (AID 1159553); further: potency means the concentration at half of the fitted maximal effect
In short: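 C3RL4 cells carrying a RARE luciferase reporter were plated overnight at 37 C, then exposed to compounds in DMSO for 6 hr at 37 C and 5% CO2. Luminescence was read 30 min after luciferase reagent addition at room temperature.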

[19] = qHTS assay to identify small molecule agonists of the vitamin D receptor (VDR) signaling pathway - cell viability counter screen (AID 743224)
In short: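 VDR-bla cells were preincubated 4 h at 37C/5% CO2, then exposed to compounds for 16 h. After the 2 h room-temperature bla FRET read, CellTiter-Glo was added to the same wells and luminescence read after 30 min.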

Measured: Potency

Sequence of Retinoic acid receptor RXR-alpha (Homo sapiens) (P19793 whole entry, looked up): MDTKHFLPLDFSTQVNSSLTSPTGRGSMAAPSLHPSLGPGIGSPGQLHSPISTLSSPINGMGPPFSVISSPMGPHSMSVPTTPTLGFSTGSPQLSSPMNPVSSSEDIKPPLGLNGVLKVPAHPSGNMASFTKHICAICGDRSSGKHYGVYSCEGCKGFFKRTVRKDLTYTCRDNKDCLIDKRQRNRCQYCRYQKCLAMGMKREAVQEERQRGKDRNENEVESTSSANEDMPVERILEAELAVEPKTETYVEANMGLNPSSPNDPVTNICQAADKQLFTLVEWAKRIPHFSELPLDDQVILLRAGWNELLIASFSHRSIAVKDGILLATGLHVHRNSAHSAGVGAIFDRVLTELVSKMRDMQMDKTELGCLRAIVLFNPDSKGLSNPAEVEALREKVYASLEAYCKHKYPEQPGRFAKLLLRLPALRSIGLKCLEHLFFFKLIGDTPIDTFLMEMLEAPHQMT
Sequence of Luciferin 4-monooxygenase (Photinus pyralis) (P08659 whole entry, looked up): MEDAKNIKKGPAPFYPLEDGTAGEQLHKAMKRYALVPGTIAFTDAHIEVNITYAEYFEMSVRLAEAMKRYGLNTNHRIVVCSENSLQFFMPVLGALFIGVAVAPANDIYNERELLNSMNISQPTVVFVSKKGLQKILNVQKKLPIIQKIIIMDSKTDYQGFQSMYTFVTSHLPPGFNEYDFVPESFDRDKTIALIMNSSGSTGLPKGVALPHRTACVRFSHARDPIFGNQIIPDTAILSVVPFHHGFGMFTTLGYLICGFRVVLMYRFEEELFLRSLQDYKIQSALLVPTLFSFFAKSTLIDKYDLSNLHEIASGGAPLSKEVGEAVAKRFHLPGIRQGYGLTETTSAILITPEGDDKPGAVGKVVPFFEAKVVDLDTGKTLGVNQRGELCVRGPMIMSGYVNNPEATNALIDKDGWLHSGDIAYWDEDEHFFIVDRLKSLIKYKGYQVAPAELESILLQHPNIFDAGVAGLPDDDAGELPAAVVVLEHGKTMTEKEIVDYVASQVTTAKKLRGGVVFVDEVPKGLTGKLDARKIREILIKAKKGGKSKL

CCCCCCCCCC
not listed: [17] | [18] | [19]
inactive: all other assays above

CCCSc1ccc2nc(NC(=O)OC)[nH]c2c1
active: [18] 6.11 µM and 21.1 µM | [14] 3.99 µM and 4.36 µM
not listed: [10] | [19]
inactive: all other assays above

O=C(CC(C(=O)OC1CCCCC1)S(=O)(=O)O)OC1CCCCC1 (stereo not drawn)
inactive and 53.8 µM (active): [6]
not listed: [15]
inactive: all other assays above

CCCCCCCCCCCCc1ccccc1
not listed: [10]
inactive: all other assays above

C=C(C)C(=O)OCCOCCOCCOC(=O)C(=C)C
not listed: [10]
inactive: all other assays above

O=C(Oc1ccccc1)c1ccccc1
inactive and 71 µM (active): [14]
not listed: [10]
inactive: all other assays above

c1ccc2scnc2c1
not listed: [10]
inactive: all other assays above
